Screening results deposited in PubChem by several laboratories.
ADAM10 inh = human ADAM10 inhibitors, primary screen, biochemical, QFRET, HTS; Disintegrin and metalloproteinase domain-containing protein 10 (Homo sapiens), O14672; recombinant ADAM10, EDANS/DABCYL FRET peptide cleavage, 3 h; inhibition, % at 7 µM; 0.62% of 370,000 active;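 active = inhibition above a per-campaign cutoff equal to the mean of compounds falling between control-based bounds plus 3 SD, cut at about 20% in these data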
CendR NRP1 mod = modulators of CendR peptide binding to NRP-1, primary screen, biochemical, fluorescence polarization, uHTS. FAM-RPARPAR peptide binding to NRP-1. inhibition, % at 25 µM. 0.85% of 360,000 active. AID 602438, 2012;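 active = inhibition or corrected inhibition above about 18%, plus a signal ratio from 0.5 to 1.5, limit read from the data, passing the limit was not always enough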
KLK7 zymogen act = proKLK7 zymogen activators, primary screen, biochemical, fluorescence intensity; Kallikrein-7 (Homo sapiens), P49862; purified proKLK7, EDANS-DABCYL substrate fluorescence; 100% is mature enzyme control, 0% vehicle; activation, % at 7 µM; 0.9% of 370,000 active; AID 652039, 2013;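 active = activation above the mean of all tested compounds plus 3 SD, computed per campaign excluding outliers beyond control limits, cut at about 13% in these data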
sPLA2-III inh = human group III sPLA2 inhibitors, primary screen, biochemical, QFRET, BODIPY PC-A2 liposome substrate | 0.56% of 370,000 active | QFRET BODIPY PC-A2 liposome hydrolysis, fluorescence | inhibition, % at 12.2 µM | Group 3 secretory phospholipase A2 (Homo sapiens), Q9NZ20;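 active = inhibition above mean plus 3 SD of compounds lying within the high and low control bounds, cut at about 19% in these data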
Target sequence (Q9NZ20 whole entry, looked up): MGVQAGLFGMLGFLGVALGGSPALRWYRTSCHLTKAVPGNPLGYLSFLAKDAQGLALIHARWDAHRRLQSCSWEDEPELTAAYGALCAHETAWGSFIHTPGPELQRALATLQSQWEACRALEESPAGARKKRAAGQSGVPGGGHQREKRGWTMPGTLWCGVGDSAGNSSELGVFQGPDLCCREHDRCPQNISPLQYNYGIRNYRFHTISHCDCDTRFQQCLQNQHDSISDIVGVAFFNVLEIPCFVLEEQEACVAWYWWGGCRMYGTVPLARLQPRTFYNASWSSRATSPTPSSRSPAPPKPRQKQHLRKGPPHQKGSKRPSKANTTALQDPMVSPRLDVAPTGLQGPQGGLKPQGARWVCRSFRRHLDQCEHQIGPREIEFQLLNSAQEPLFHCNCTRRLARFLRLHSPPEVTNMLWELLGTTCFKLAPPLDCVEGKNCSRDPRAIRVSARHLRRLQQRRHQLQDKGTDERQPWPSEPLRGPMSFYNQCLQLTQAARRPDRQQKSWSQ
ADAM17 inh = ADAM17 inhibitors, primary screen, biochemical, QFRET; AID 720648, 2013; inhibition, % at 6.95 µM; recombinant ADAM17, EDANS/DABCYL FRET peptide cleavage; 0.83% of 370,000 active; Disintegrin and metalloproteinase domain-containing protein 17 (Homo sapiens), P78536;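 active = inhibition above the mean of compounds lying between control limits plus 3 SD, set per campaign, cut at about 8.5% in these data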
proKLK7 act conf = proKLK7 zymogen activators, confirmation, biochemical, fluorescence intensity, triplicate. shares compounds with KLK7 zymogen act. purified proKLK7, EDANS-DABCYL substrate fluorescence; scaled: vehicle 0, mature enzyme 100. activation, % at 7 µM. 68% of 3,200 active. AID 686949, 2013;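 active = activation, as change over the incubation, above the mean of all tested compounds plus 3 SD, cut at about 13% in these data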
EDANS interfere = EDANS-DABCYL substrate optical interference, artefact control for kallikrein-7 zymogen activator project, biochemical, fluorescence intensity, high throughput | shares compounds with KLK7 zymogen act | no enzyme, 4 h; solvent 0%, active enzyme control 100% | activation, % at 7 µM | 80% of 3,200 active | AID 686952, 2013;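 active = activation above the all-compound mean plus 3 SD, ignoring values outside control-based bounds, cut at about 4.8% in these data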;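 also: value is the 4 h activation minus the activation read at time zero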
EDANS interf = counter-screen for kallikrein-7 activators: EDANS-DABCYL interference, dose response; EDANS-DABCYL peptide fluorescence interference, no enzyme; shares compounds with KLK7 zymogen act; EC50, µM; 20% of 250 active;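 active = compounds that raise the fluorescence signal in this interference counterscreen, with EC50 at or below 10 µM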;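 also: intact quenched peptide substrate alone read at 355 nm excitation and 520 nm emission; signal is fluorescence gain from T0 to T4 after four hours at room temperature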
Of the large screens only hits and unclear results are named; the others gave an inactive call (follow-up assays come after a bar, where shown). Hits are enriched below; roughly 3.4% of the tested compounds scored in any of these assays.

Cc1nn(-c2ccccc2)c(C)c1/C=N/NC(=O)c1[nH][nH]c(=O)c1C	none (no result: CendR NRP1 mod)
FC(F)(F)c1cc(-c2cccs2)nc2ncnn12	KLK7 zymogen act 19 | proKLK7 act conf 67 | EDANS interfere 66
CCOC(=O)N1CCN(C(=O)Nc2ccc3nc(-c4ccccn4)c(-c4ccccn4)nc3c2)CC1	KLK7 zymogen act 32 | proKLK7 act conf 32 | EDANS interfere 33
COc1cccc2sc3cc(NCc4ccc(C)o4)ccc3c(=O)c12	KLK7 zymogen act 43 | proKLK7 act conf 38 | EDANS interfere 39
COc1ccc2ccc(=O)oc2c1	none
C[C@H](O)[C@@H]1C(=O)N2CCc3c([nH]c4ccccc34)[C@@H]2C[C@@H]1N(C)C(=O)NC1CCCCC1	KLK7 zymogen act 36 | proKLK7 act conf 26 | EDANS interfere 21 | EDANS interf 8.4
CC(=O)N(/N=C1\Sc2ccccc2C1=O)c1ccc(C)cc1C	none
O=C(NCCCc1ccccc1)[C@H](Cc1c[nH]c2ccccc12)NC1(C(=O)NCCc2c[nH]c3ccccc23)CCOCC1	none (no result: CendR NRP1 mod, KLK7 zymogen act)
COc1ccc(NC(=O)CN(C)C(=O)c2cc(-c3ccco3)nc3ccccc23)cc1	none
O=C(/C=C/c1ccc2c(c1)OCO2)Nc1nncs1	KLK7 zymogen act 13 | proKLK7 act conf inactive | EDANS interfere inactive
CC(=O)c1ccc(-c2cccs2)s1	KLK7 zymogen act 63.3 | proKLK7 act conf 63.3 | EDANS interfere 68.5
CC(C)C[C@H](NC(=O)c1[nH]cnc1C(=O)N[C@@H](Cc1ccccc1)C(=O)OC(C)(C)C)C(=O)OCc1ccccc1	none
COCCCN1C(=O)[C@H](CC(=O)N2CCOCC2)[C@]2(C(=O)OC)CCCCC=C12	none (no result: CendR NRP1 mod)
CC1=C(C#N)C(c2cccnc2)C2=C(CC(C)(C)CC2=O)N1 (stereo unspecified)	KLK7 zymogen act 38 | proKLK7 act conf 67 | EDANS interfere 52 | EDANS interf inactive
CC(=O)N1CC=C2C(C#N)=C(N)C(C#N)(C#N)[C@H](c3ccoc3)[C@H]2C1	KLK7 zymogen act 16 | proKLK7 act conf 16 | EDANS interfere 17
O=C(N[C@H](C(=O)N1CCC[C@H]1C(=O)NC1CCCC1)C1CCCCC1)C1CC1	none (no result: CendR NRP1 mod)
Cc1ccc(C=Nc2ccccc2C(N)=O)s1	KLK7 zymogen act 17 | proKLK7 act conf inactive | EDANS interfere 14
Cc1ccc2c(c1)C1CS(=O)(=O)N(C3CCCC3)CN1C2 (stereo unspecified)	none (no result: CendR NRP1 mod)
COC(=O)C1=CN(Cc2ccc(OC)c(OC)c2)C=C(C(=O)OC)C1c1ccc(O)cc1	KLK7 zymogen act 21 | proKLK7 act conf inactive | EDANS interfere inactive
CC(=O)Nc1cc2c3c(cccc3c1)-c1ccccc1-2	KLK7 zymogen act 89 | proKLK7 act conf 28 | EDANS interfere inactive | EDANS interf 9.9
COCCN(CCOC)Cc1c(O)ccc2c1O/C(=C\c1ccco1)C2=O	KLK7 zymogen act 19 | proKLK7 act conf 23 | EDANS interfere 27
COc1ccccc1-c1c(C)oc2cc(OC(=O)c3ccco3)ccc2c1=O	KLK7 zymogen act 268.0 | proKLK7 act conf 375.8 | EDANS interfere 358.7
O=C(NCCCN1CCOCC1)c1ccc2c(c1)N(Cc1ccc(F)cc1)CCS2	none
O=C(c1ccc(F)cc1)C1CCN(c2ncnc3sccc23)CC1	none (no result: CendR NRP1 mod, KLK7 zymogen act)
COc1ccc(C2C3=C(CCCC3=O)N(CC(=O)O)C3=C2C(=O)CCC3)cc1Br	KLK7 zymogen act 30 | proKLK7 act conf 28 | EDANS interfere 43
O=c1nc(-c2ccccc2)c2cc(Cl)ccc2[nH]1	KLK7 zymogen act 14 | proKLK7 act conf 29 | EDANS interfere 28
C#CCOc1c(Cl)cc(C2C3=C(CCCC3=O)N(CC(=O)O)C3=C2C(=O)CCC3)cc1OC	KLK7 zymogen act 16 | proKLK7 act conf 72 | EDANS interfere 80
O=C(CCc1ccccc1-c1ccccc1CCNC(=O)c1ccc(F)c(F)c1)NCc1ccccc1	none (no result: CendR NRP1 mod)
Cc1ccc(C2C3CN(C(C)C)CC=C3C(C#N)=C(N)C2(C#N)C#N)cc1 (stereo unspecified)	none
CCN1CCN(S(=O)(=O)c2ccc3c4c(cccc24)C(=O)N3CC)CC1	KLK7 zymogen act 55.5 | proKLK7 act conf 44.0 | EDANS interfere 45.7
COc1ccc(CCNC(=O)COC(=O)c2ccccc2NCCO)cc1OC	KLK7 zymogen act 19 | proKLK7 act conf 26 | EDANS interfere 34
COc1cccc(OC)c1C(=O)Nc1nc2cc3c(cc2s1)OCO3	KLK7 zymogen act 19 | proKLK7 act conf inactive | EDANS interfere inactive
COC(=O)C[C@@H]1CC[C@@H]2[C@@H](COc3ccc(NC(=O)c4ccc(F)cc4)cc3C(=O)N2C)O1	none (no result: CendR NRP1 mod)
O=c1c(-c2ccccc2)coc2c(CN3CCCC3)c(O)ccc12	KLK7 zymogen act 67 | proKLK7 act conf 39 | EDANS interfere 49
Cc1ccc(S(=O)(=O)Nc2ccc3c(c2)n(C)c(=O)n3C)c(C)c1	none
CC(C)Sc1nc(N2CCOCC2)c2c(c1C#N)CC(C)(C)N(C)C2	KLK7 zymogen act 35.2 | proKLK7 act conf inactive | EDANS interfere inactive
C#CCOc1ccccc1C(=O)NNc1ccc([N+](=O)[O-])cc1[N+](=O)[O-]	none (no result: CendR NRP1 mod)
CNC(=O)C(C)N1c2cccc3cccc(c23)S1(=O)=O (stereo unspecified)	KLK7 zymogen act 15 | proKLK7 act conf inactive | EDANS interfere 13
CCCCCCNC(=O)c1cc(-c2ccco2)nc2ccccc12	KLK7 zymogen act 20.3 | proKLK7 act conf inactive | EDANS interfere inactive
COC(=O)[C@]12C[C@H](CC(=O)NCCC(C)C)C(=O)N(Cc3ccccc3)C1=C[C@H](COCc1ccccc1)O[C@@H]2C	none (no result: CendR NRP1 mod)
COc1ccccc1-c1coc2c(CN3CCCCC3C)c(O)ccc2c1=O (stereo unspecified)	KLK7 zymogen act 53 | proKLK7 act conf 66 | EDANS interfere 64
COC(=O)Cc1c(C)c2ccc(OC(=O)c3ccccc3)cc2oc1=O	KLK7 zymogen act 422.5 | proKLK7 act conf 631.5 | EDANS interfere 511.5
